Laboratory results published in the supplement of paper PMC10723795.
± gives the standard deviation of the averaged measurements.

System: RPE1
Assay: nucleolar normality score relative to DMSO (fraction of DMSO control); RPE1 is a non-cancer human cell line; higher = more normal nucleoli (less nucleolar stress)
Description: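 Selected screen hits were validated in hTERT lines (BJ5TA, CHON-002, RPE1) and cancer lines (DLD1, HCT116). Cells were immunostained for nucleolin and UBF and the nucleolar normality score was measured per field of view, with 4 fields per drug. Scores are normalized to each cell line's own DMSO control. Dose and time are not stated for this panel.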

Compound | nucleolar normality score
CC[C@@]1(O)C(=O)OCc2c1cc1n(c2=O)Cc2cc3ccccc3nc2-1 [Camptothecin] | 0.413 ± 0.024
